HIV TAR-Tat: TAR RNA-Tat peptide displacers, HIV-1, primary screen, biochemical, FRET, FAM/TAMRA-labeled Tat; HIV-1 TAR RNA, Tat peptide displacement FRET; stronger effect = higher value; z-score (concentration not given with the values); hit rate 0.6% among 100,000; AID 1259389, 2018; active = z-score of 3 or more in at least 2 runs
CDC25B CDK2 inh: primary biochemical HTRF screen for blockers of M-phase inducer phosphatase 2 binding to CDK2/cyclin A; HTRF CDC25B-CDK2/CyclinA binding, anti-His/anti-Flag; stronger effect = higher value; hit rate 0.72% among 94,000; z-score (concentration not given with the values); P30305+P24941; in the data active = z-score above about 3.2
Hits are given with their value. Compounds with a hit are over-represented: about 0.9% of the library has one in this group of screens.

For COC(=O)c1cc(S(=O)(=O)N2c3ccccc3CC2C)c[nH]1 (stereo not given) the results were HIV TAR-Tat 21.6.
`Oc1ccc2ncccc2c1C(Nc1ccccn1)c1cccc(Cl)c1` (stereo not given) gave HIV TAR-Tat inactive and CDC25B CDK2 inh 14.7.
For Cc1noc(NC(=O)Nc2c(-c3ccccc3Cl)noc2C)c1C the results were CDC25B CDK2 inh inactive.
`O=C(c1noc2c1CCCC2)N1CCC(c2c[nH]c3ccccc23)(c2c[nH]c3ccccc23)CC1` gave CDC25B CDK2 inh inactive.
`Cc1ccc2c(ccc(/C=C3\Sc4ccccc4N3C)[n+]2C)c1` gave HIV TAR-Tat inactive and CDC25B CDK2 inh inactive.
COc1cnc(CSc2nnnn2C)cc1OCC(=O)NCC1CCCO1 (stereo not given) was read as HIV TAR-Tat inactive.
For COc1ccc(C2CC(=O)N3CN(C)CSC3=C2C#N)c(OC)c1 (stereo not given) the results were HIV TAR-Tat inactive and CDC25B CDK2 inh 5.17.
For COc1ccc(N2CSC3=C(C#N)C(c4ccc(SC)cc4)CC(=O)N3C2)cc1 (stereo not given) the results were HIV TAR-Tat inactive and CDC25B CDK2 inh inactive.
For COc1ccc(-c2cc3c4c(C)n(Cc5ccccc5)c(C)c4c(C)nn3c2)cc1 the results were HIV TAR-Tat inactive and CDC25B CDK2 inh inactive.
CCN1CCN(c2cc3c(cc2F)c(=O)c(S(=O)(=O)c2ccc(Cl)cc2)cn3C)CC1 was read as HIV TAR-Tat inactive.
Screening CSc1ncc(Cl)c(C(=O)O)n1 returned CDC25B CDK2 inh inactive.
`Cn1c(=O)[nH]c(=O)c2c1nc(N1CCCCC1)n2CC(O)c1ccccc1` (stereo not given) gave HIV TAR-Tat inactive and CDC25B CDK2 inh inactive.
COc1ccc(S(=O)(=O)c2cnc3cc(OC)c(OC)cc3c2N2CCCCC2)cc1 was read as HIV TAR-Tat inactive and CDC25B CDK2 inh inactive.
`Cc1ccc(-n2cnc3cc(NCc4ccncc4)ccc32)cc1` gave HIV TAR-Tat inactive and CDC25B CDK2 inh inactive.
For CSc1ccc(/C=C/c2nc(=O)c3ccccc3o2)cc1 the results were HIV TAR-Tat inactive and CDC25B CDK2 inh inactive.
Screening Nc1nc(-c2ccc(Cl)cc2)nn1C(=O)C1CC1 returned HIV TAR-Tat inactive and CDC25B CDK2 inh inactive.
`Cn1c(=O)sc2cc(NC(=O)Cn3c(=O)oc4ccccc43)ccc21` gave HIV TAR-Tat inactive and CDC25B CDK2 inh 7.49.
O=C(Nc1ccc(-n2nncc2-c2ccco2)cc1)c1cnc2n(c1=O)CCS2 was read as HIV TAR-Tat 7.35.
For CC(=O)N1c2ccc(S(=O)(=O)N3c4ccccc4CC3C)cc2CC1C (stereo not given) the results were HIV TAR-Tat inactive.
For COc1ccc(-c2nc3n(n2)C(=O)CC(c2ccc(Cl)cc2)S3)cc1 (stereo not given) the results were HIV TAR-Tat inactive and CDC25B CDK2 inh inactive.
Fc1ccc(N2COc3cc4c(cc3C2)OCO4)cc1Cl was read as CDC25B CDK2 inh 8.6.
Cc1ccc(CNC(=O)Cn2nc(C)n3c(cc4occc43)c2=O)cc1 was read as HIV TAR-Tat inactive and CDC25B CDK2 inh inactive.
COC(=O)c1ccc(N2CSC3=C(C#N)C(c4cccs4)CC(=O)N3C2)cc1 (stereo not given) was read as HIV TAR-Tat inactive and CDC25B CDK2 inh inactive.
For CCOC(=O)c1c(N)sc(SSc2sc(N)c(C(=O)OCC)c2C)c1C the results were CDC25B CDK2 inh 4.4.
For C=CCOc1cccc(C2c3c(oc4ccccc4c3=O)C(=O)N2c2nnc(C(C)C)s2)c1 (stereo not given) the results were HIV TAR-Tat inactive and CDC25B CDK2 inh inactive.
For COc1ccc(NC(=O)CSc2nnc3ccc4ccccc4n23)cc1OC the results were HIV TAR-Tat inactive and CDC25B CDK2 inh inactive.
`CCc1ccc(S(=O)(=O)Nc2cc3c4c(oc3c3ccccc23)CCCC4=O)cc1` gave CDC25B CDK2 inh 18.
CN1C(C(=O)Nc2sc3c(c2C#N)CCC3)=CC(c2ccco2)=NS1(=O)=O was read as HIV TAR-Tat 6.1 and CDC25B CDK2 inh inactive.
`COC(=O)CN1C(c2ccccc2O)Nc2ccc(Br)cc2C1c1ccccc1` (stereo not given) gave HIV TAR-Tat inactive and CDC25B CDK2 inh inactive.
Screening O=C(CSc1nc(-c2cccs2)nc2cc(=O)[nH]n12)Nc1ccccc1 returned HIV TAR-Tat inactive.
`COc1cc(C)c(Br)cc1S(=O)(=O)n1ccnc1C(C)C` gave HIV TAR-Tat inactive and CDC25B CDK2 inh inactive.
CCCCC(CC)CNS(=O)(=O)c1cc(Br)cc2c1N(C(=O)CC)CC2 (stereo not given) was read as HIV TAR-Tat inactive and CDC25B CDK2 inh inactive.
Screening COc1ccc(C2CC(=O)N3CN(Cc4cccnc4)CSC3=C2C#N)cc1 (stereo not given) returned HIV TAR-Tat inactive and CDC25B CDK2 inh inactive.
For Cc1ccc(S(=O)(=O)n2nc(-c3cccnc3)nc2NCc2ccco2)cc1 the results were HIV TAR-Tat inactive and CDC25B CDK2 inh inactive.
For Cc1occc1-c1nnc(SCC(=O)Nc2ccc(Cl)cc2)o1 the results were HIV TAR-Tat inactive and CDC25B CDK2 inh 10.
Screening CC(C)CC(=O)Nc1nnc2n1CCS2 returned HIV TAR-Tat inactive.
`O=c1[nH]cc(C(F)(F)F)cc1Cl` gave CDC25B CDK2 inh inactive.
For Cc1ccc(-c2nc(SCC(=O)Nc3ccc(C)c(C)c3)n3[nH]c(=O)cc3n2)cc1 the results were HIV TAR-Tat 19.1.
Cc1ccc(C)n1-c1ccc(O)c(C(=O)O)c1 was read as HIV TAR-Tat 33 and CDC25B CDK2 inh inactive.
`CCOC(=O)N1CCN(C(=O)C(NC(=O)C2CCC(C)CC2)C(C)C)CC1` (stereo not given) gave HIV TAR-Tat inactive and CDC25B CDK2 inh inactive.
`COc1ccc(CCn2c(C)c3c(C)nn4cc(-c5ccc(C)o5)cc4c3c2C)cc1OC` gave HIV TAR-Tat 34.7 and CDC25B CDK2 inh inactive.
Screening CCC(=O)Nc1nc2c(s1)CC(C(C)(C)C)CC2 (stereo not given) returned HIV TAR-Tat inactive and CDC25B CDK2 inh inactive.
C=CCOC(=O)COc1cc2oc(=O)c3c(c2cc1Cl)CCCC3 was read as CDC25B CDK2 inh inactive.
O=c1[nH]cc(Cl)cc1Cl was read as CDC25B CDK2 inh 6.4.
`CN1CCN(c2cc(Nc3ccc4c(c3)OCCO4)c3c4c(onc24)-c2ccccc2C3=O)CC1` gave HIV TAR-Tat inactive and CDC25B CDK2 inh 11.
Fc1ccccc1N1CCN(Cc2nnc(-c3cccc(Br)c3)o2)CC1 was read as HIV TAR-Tat inactive and CDC25B CDK2 inh inactive.
Screening CCN(CC)C(=O)CSc1nc2nc(C)cc(C)c2c(=O)[nH]1 returned CDC25B CDK2 inh inactive.
`CCC1CCC2(CC1)NC(CO)(CO)CO2` (stereo not given) gave CDC25B CDK2 inh inactive.
Screening Cc1ccc(-c2cc3c4c(C)n(C)c(C)c4c(C)nn3c2)o1 returned HIV TAR-Tat 35.6 and CDC25B CDK2 inh 15.8.
For CN(CC(=O)Nc1nccs1)S(=O)(=O)c1cccc2nsnc12 the results were CDC25B CDK2 inh inactive.
Screening O=C(c1cnn2cc(Br)cnc12)N1CCCC1c1cccc(F)c1 (stereo not given) returned HIV TAR-Tat 30 and CDC25B CDK2 inh inactive.
For Brc1cc2c(cc1[C@H]1Nc3ccccc3[C@H]3C=CC[C@H]31)OCO2 the results were CDC25B CDK2 inh inactive.
Screening O=c1oc(-c2ccccc2NS(=O)(=O)c2ccc(F)cc2)nc2ccccc12 returned CDC25B CDK2 inh inactive.

Screening results (PubChem BioAssay)
